Hit rate of the full screen: of about 85,000 compounds, about 440 (0.52%) showed an effect of 50% or more. The entries come from a sample that favours strong results as a whole.
Assay: In vitro enzyme assay to detect hydrolysis of chlorophenol red-beta-D-[…] directly proportional to the number of Toxoplasma stably expressing beta-galactosidase
Format: functional, organism-based, Toxoplasma gondii
Design: scale not given: in the data most compounds retested in dose-response had high values

SMILES	Percent Effect (50 µM)	Percent Effect (10 µM)
CCc1nccn1CCNC1CCN(c2nc3ccc(Cl)cc3s2)CC1		59.54%
OCC1(Cc2ccccc2F)CCCNC1 (centres undefined)	2.008%	
N[C@@H]1CCO[C@H]1c1ccnn1-c1ccccc1	-18.85%	
COc1ccccc1CC#N	14.35%	
Cc1cc(C(=O)Nc2cnn(CC(F)(F)F)c2)nc(N2CCOCC2)n1		69.43%
O=C(NCc1nc(C2CC2)no1)Nc1nncs1	96.18%	
CCn1c(SCC(=O)O)nnc1C(C)NC(=O)c1ccc(Cl)cc1 (centres undefined)		60.13%
Brc1cc2c(cc1CN1CCCNCC1)OCO2	-4.823%	
O=C(Nc1ccccc1N1CCCC1)C1CCOC1 (centres undefined)	2.349%	
CCCn1ccnc1CNC(=O)CCC(=O)N(C)C	-10.54%	
NC[C@@H]1CC(=O)N(C2CC2)[C@H]1c1ccncc1	-2.453%	
Clc1ccccc1C1(c2ccnc(C3CC3)n2)CCNCC1		61.01%
CC(=O)NCC(=O)N1CCN(c2ccncc2Cl)CC1	-5.39%	
CCCc1nc(NCCCO)c2c(n1)c(C)nn2CC		3.108%
O=S(=O)(NCC1(O)CCOc2ccccc21)c1ccc(Cl)s1 (centres undefined)		4.661%
CSCc1cccc(C(=O)N2CCN(CC(C)O)CC2)c1 (centres undefined)		-0.6353%
COC(=O)CC(NC(=O)c1cc(C)n[nH]1)C1CC1 (centres undefined)	5.421%	
COc1ccc2ccccc2c1CNCC1CCS(=O)(=O)C1.Cl (centres undefined)		-11.16%
O=C(COc1cccc(Cl)c1)N1CCOCC1c1ncon1 (centres undefined)		37.28%
Cn1cc(Br)c(CO)n1	1.484%	

SMILES	Percent Effect (50 µM)	Percent Effect (10 µM)
CCN1C[C@H]2CCN(C(=O)NC3CCCC3)CC[C@H]2S1(=O)=O		-4.304%
CCOc1ncccc1C(=O)N1CCC(COC)C1 (centres undefined)	-5.58%	
C1CC(C2CCOC2)CCN1 (centres undefined)	0.8119%	
Cc1cncc(C(=O)N2CCCCC2c2nc[nH]n2)c1 (centres undefined)		2.456%
CC1(c2ccncc2)NC(=O)c2ccccc2N1 (centres undefined)	11.28%	
NCCS(=O)(=O)NCc1ccccc1	-6.39%	
CCc1cc(N2CCCC(CN)C2)n2nccc2n1 (centres undefined)	8.07%	
CC(C)N(C)CC(=O)NCCn1cccc1	7.108%	
OCC1COCCN(Cc2ccc(C(F)(F)F)nc2)C1 (centres undefined)	17.84%	
CCOc1cc(CNCc2ccccn2)ccc1O	12.08%	
Cc1ccc(F)cc1NC(=O)C(C)Nc1cnn(C)c1 (centres undefined)	17.75%	
CC(C)N(C)S(=O)(=O)NCCCN(C)c1ccccc1	0.05674%	
CC[C@H](N)C(=O)N(C)CCOc1cccc(Cl)c1	33.07%	
COCCNC(=O)CCC1CCN(CCCSC)CC1	11.51%	
Cc1cc(C)c(C#N)c(N2CCC(Cc3ccccc3)CC2)n1		-2.69%
c1cc(-c2nnc3sc(CCN4CCCC4)nn23)ccn1		-1.928%
NCC(CO)Cc1ccc(F)c(F)c1 (centres undefined)	20.05%	
NC(=O)C1CN(c2ccc3cccc(Br)c3n2)CCO1 (centres undefined)	-8.237%	
Cc1cnc(C(NC(=O)NCc2nc(C3CC3)no2)C2CC2)s1 (centres undefined)		2.41%
Cc1nc2c(c(NCCc3nc4c(s3)CCCC4)n1)CCNCC2		-0.699%

SMILES	Percent Effect (50 µM)	Percent Effect (10 µM)
Cc1c[nH]nc1C1CCN(C(=O)C2CCC2)CC1		14.73%
Cc1n[nH]/c(=N\C(=O)c2csc(NC3CC3)n2)s1	37.81%	
COc1c(C)cnc(CNC(=O)NC2CC2)c1C	8.679%	
NCCc1cc(-c2ccncc2)[nH]n1	52.85%	
CCn1nc2c(cc1=O)CN(c1ncnc3sccc13)CC2		58.75%
CCN(CCN(C)C)C(=O)c1cn(CCN)nn1	2.797%	
Cc1cc(CNC(=O)CCCN2CCCCC2)ccn1	-5.389%	
CC(N)c1ccc(N2CCCCC2=O)cc1 (centres undefined)	3.622%	
CNCC1CCS(=O)(=O)C1 (centres undefined)	7.416%	
Cc1nc([C@H]2CCCN2)cs1	52.58%	
Cc1ccc(CNC(=O)C2(C)CCCCC(=O)N2)o1 (centres undefined)	14.66%	
CC1CCCN(Cc2nc(N)nc(N(C)C)n2)C1 (centres undefined)	28.57%	
Cn1nccc1C(=O)Nc1cnn(CC(F)(F)F)c1	-29.38%	
COc1ccc(CN2CCCC2)cc1Oc1ccc2c(c1)CC(CN)O2 (centres undefined)		-15.09%
Cn1nnc2c1C(COCC1CC1)CN(C(=O)Cc1cccs1)C2 (centres undefined)		56.28%
Cc1nn(C)cc1-c1cc(C(F)(F)F)nc(NC2CCN(C)CC2)n1		3.167%
Cn1cc(CN2C[C@@H]3COC[C@H](C(=O)Nc4cccnc4)[C@@H]3C2)cn1.O=C(O)C(F)(F)F.O=C(O)C(F)(F)F		79.48%
NC1CCN(C(=O)Nc2ccccc2)C1 (centres undefined)	93.84%	
CCc1nc(NCCCOC)c2c(n1)c(C)nn2C		6.336%

— ChEMBL document CHEMBL3988442, “University of Dundee, Small-Polar-MMV Screening Library” (2021)
